# Experimental data from PubChem BioAssay (Tox21).
# “And” between values parts separate entries of the source, which are not always exact repeats. Equal values may be shown once. Results filed as inconclusive are left out. A call without a number means that no potency is given here. Where a structure was tested more than once in an assay, its records may differ in their call. The source made the active and inactive calls. Calls follow the shape of the full dose curve.
# Test: qHTS assay to identify small molecule agonists of the endoplasmic reticulum stress response signaling pathway - cell viability counter screen (AID 1159517); also: nearly all actives have a fitted effect of over 50% in size
# Conditions: ESRE-bla HeLa viability, CellTiter-Glo luminescence, 5 h; series mostly up to 61 µM
# Description: U.S. Tox21 Program National Center for Advancing Translational Sciences [NCATS] NIH Chemical Genomics Center [NCGC] U.S. Environmental Protection Agency [EPA] National Institutes of Environmental Health Sciences [NIEHS] National Toxicology Program [NTP] U.S. Food and Drug Administration [FDA] Tox21 Assay Overview: Endoplasmic Reticulum (ER) plays an important role in cellular signaling, protein folding/maturation, stress response, lipid biosynthesis, calcium storage and release etc. Under stress conditions, proteins in ER misfold or unfold, and leading to the expression of ER stress responsive genes. ER stress has been associated with a variety of pathophysiological conditions such as cancer, inflammation, neurodegenerative diseases, diabetes, ischemic heart disease etc. To identify the compounds that induce ER stress response, an ER stress reporter cell line, CellSensor ESRE-bla HeLa (Life Technologies, Carlsbad, CA) containing a beta-lactamase reporter gene under control of the Endoplasmic reticulum Stress Response Element (ESRE) was used to screen Tox21 10K compound library. The cytotoxicity of the Tox21 compound library against the ESRE-bla HeLa cell line was tested in parallel by measuring cell viability using the CellTiter-Glo assay in the same wells.
# Tox21 Assay Protocol Summary: ESRE-bla HeLa cells were dispensed at 1,500 cells/6 uL of assay medium per well into black wall/clear-bottom 1536-well plates using a Multidrop Combi (ThermoFisher Scientific, Waltham, MA) dispenser. After the assay plates were incubated at 37 C and 5% CO2 for an overnight, 23 nL of compounds dissolved in DMSO, positive controls or DMSO only was transferred to the assay plate by a Pintool station (Kalypsys, San Diego, CA). The assay plates were incubated at 37 C and 5% CO2 for 5 hr. One uL of LiveBLAzer B/G FRET substrate (Life Technologies) was added using a FRD (Flying Reagent Dispenser, Aurora Discovery, San Diego, CA) and the plates were incubated at room temperature for 2 hr. Fluorescence intensity (405 nm excitation, 460 nm and 530 nm emissions) was measured using an Envision plate reader (PerkinElmer, Shelton, CT). For cytotoxicity, 4 ul/well of CellTiter-Glo reagent was added into the assay plates using an FRD. After 30 min incubation at room temperature, the luminescence intensity was measured using a ViewLux plate reader (PerkinElmer).
# Potency is read from the fitted curve at half-maximal effect.
row,Structure (SMILES),Potency
1,[CH3][Sn]([Cl])([Cl])[Cl],inactive
2,Cl,inactive
3,OC(c1ccc(Cl)cc1)(c1cncnc1)c1ccccc1Cl (stereo not given),inactive
4,CCCCCCCCCc1ccc(O)cc1,inactive
5,Cc1cccc(N=Nc2ccc(N(C)C)cc2)c1,inactive
6,CCOC(=O)c1ccccc1N,inactive
7,CCOP(=O)(O)OCC (tested in a mixture with another compound),inactive and 24.3 µM (active)
8,COc1ccc(O)c(C(C)(C)C)c1,inactive
9,COP(=O)(NC(C)=O)SC (stereo not given),inactive
10,CCCCCCCC[N+](C)(CCCCCCCC)CCCCCCCC,inactive and 13.8 µM (active) and 21.9 µM (active)
11,ClC(Cl)(Cl)c1ccccc1,inactive
12,CC1=C(C(=O)Nc2ccccc2)SCCO1,inactive
13,[Cl-].[Cl-].[Cl-].[Fe+3],inactive
14,CC(C)(c1ccccc1)c1ccc(O)c(C(C)(C)c2ccccc2)c1,27.3 µM (active) and 27.5 µM (active)
15,O=C1C(Cl)=C(Cl)C(=O)c2ccccc21,19.6 µM (active) and 49 µM (active)
16,CNC(=S)S,inactive
17,C[N+](C)(C)CC(=O)O,inactive
18,CC(C)COC(=O)c1ccccc1C(=O)OCC(C)C,inactive
19,CCCCSP(=O)(SCCCC)SCCCC,inactive
20,CCC[CH2][Sn]([Cl])([Cl])[CH2]CCC,125 nM (active) and 38.9 nM (active)

row,Structure (SMILES),Potency
1,CCCCCCCCCCCCCl,inactive
2,CN(C)P(=O)(N(C)C)N(C)C,inactive
3,O=P(OCCCl)(OCCCl)OCCCl,inactive
4,CCC1(c2ccc(N)cc2)CCC(=O)NC1=O (stereo not given),inactive
5,CC(O)CN(CC(C)O)CC(C)O (stereo not given),inactive
6,CC(C)(C#N)N=NC(C)(C)C#N,inactive
7,CC(C)(O)C(=O)Nc1ccc([N+](=O)[O-])c(C(F)(F)F)c1,inactive
8,CC(C)CON=O,inactive
9,CC1(C)Cc2cccc(O)c2O1,inactive
10,Clc1cccc(C(Cl)(Cl)Cl)n1,inactive
11,c1ccc(C2CO2)cc1 (stereo not given),inactive
12,COC(=O)Nc1nc2ccccc2[nH]1,inactive
13,O=[N+]([O-])c1ccc(Cl)c([N+](=O)[O-])c1,22.2 µM (active) and 49 µM (active)
14,CC(C)Nc1ccc(Nc2ccccc2)cc1,inactive
15,Cn1c(-c2ccccc2)cc(-c2ccccc2)[n+]1C,inactive
16,Cc1ccc([N+](=O)[O-])cc1,inactive
17,O=[N+]([O-])c1ccc(Nc2ccccc2)cc1,inactive and 54.9 µM (active)
18,Cc1ccc(N=CN(C)C=Nc2ccc(C)cc2C)c(C)c1,inactive
19,COc1ccc(C=O)cc1OC,inactive
20,CNC(=O)CSP(=S)(OC)OC,inactive
